Among the data in PubChem BioAssay (Tox21) are Potency and activation values, retold here.

A number with no mark means an inactive call. Calls of active or inactive are those of the source. Unless noted, the call rests on the fitted dose curve; in most records, active means well fitted curve in the direction sought with a large enough effect in the repeat runs; inconclusive means weak or mixed curves; inactive means no such curve, though single readings can be large; an effect the other way counts as inactive or inconclusive.

The nature of experiment [1]: qHTS assay to identify small molecule antagonists of the glucocorticoid receptor (GR) signaling pathway - cell viability counter screen (AID 720693). Further: on the % scale 0 is the no-effect control and ±100 the full control effect; nearly all actives have a fitted effect of over 55% in size.
Experiment [2] is described as follows: qHTS assay for identifying genotoxic compounds that show differential cytotoxicity against isogenic chicken DT40 cell lines with known DNA damage response pathways - wild type cell line (AID 743012). Further: nearly all actives have a fitted effect of over 60% in size. Further: potency means the concentration at half of the fitted maximal effect. The gist of the method: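 Viability of DNA repair-proficient chicken DT40 cells was assessed by CellTiter-Glo luminescence following 40 h compound exposure at 37 C/5% CO2.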

The nature of experiment [3]: qHTS assay for identifying genotoxic compounds that show differential cytotoxicity against isogenic chicken DT40 cell lines with known DNA damage response pathways - Rad54/Ku70 mutant cell line (AID 743015). Further: nearly all actives have a fitted effect of over 60% in size. Further: potency means the concentration at half of the fitted maximal effect.
A short description of experiment [4]: qHTS assay to identify small molecule antagonists of the androgen receptor (AR) signaling pathway - cell viability counter screen (AID 743033; further: on the % scale 0 is the no-effect control and ±100 the full control effect; nearly all actives have a fitted effect of over 45% in size).
Experiment [5] can be described thus: qHTS assay to identify small molecule antagonists of the androgen receptor (AR) signaling pathway using the MDA cell line - cell viability counter screen (AID 743041; further: on the % scale 0 is the no-effect control and ±100 the full control effect; nearly all actives have a fitted effect of over 45% in size). In a few lines: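 In this qHTS counter assay, fluorescence intensity after CellTiter-Fluor addition indicated viability of MDA-kb2 AR-luc cells given compounds and R1881 for 16 h at 37C.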
The nature of experiment [6]: qHTS assay to identify small molecule antagonists of the thyroid receptor (TR) signaling pathway (AID 743065). Further: nearly all actives have a fitted effect of over 55% in size. Further: potency means the concentration at half of the fitted maximal effect. The gist of the method:
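GH3.TRE-Luc rat pituitary cells carrying two TR response elements driving luciferase were plated for 4 h, given compound plus 1 nM T3 (final), and incubated 23.5 h at 37 C. ONE-Glo luminescence measured reporter inhibition; CellTiter-Fluor fluorescence tracked cytotoxicity.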

In experiment [7] the test system is thyroid hormone receptor (rat, GH3 cells). In words: qHTS assay to identify small molecule agonists of the thyroid receptor (TR) signaling pathway (AID 743066; calls by dose curve; further: on the % scale 0 is the no-effect control and ±100 the full control effect).
Experiment [8] is described as follows: qHTS assay to identify small molecule antagonists of the estrogen receptor alpha (ER-alpha) signaling pathway using the BG1 cell line - cell viability counter screen (AID 743081).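 Further: compound given together with 17beta-estradiol as the ER stimulus; on the % scale 0 is the no-effect control and ±100 the full control effect; nearly all actives have a fitted effect of over 45% in size.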
Another experiment addresses Aromatase (Homo sapiens) (UniProt P11511). In words: qHTS assay to identify aromatase inhibitors (AID 743083). Further: on the % scale 0 is the no-effect control and ±100 the full control effect; nearly all actives have a fitted effect of over 55% in size.
The nature of experiment [9]: qHTS assay to identify aromatase inhibitors - cell viability counter screen (AID 743084).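 Further: cells stimulated with testosterone during compound exposure; on the % scale 0 is the no-effect control and ±100 the full control effect; nearly all actives have a fitted effect of over 55% in size.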
A short description of experiment [10]: qHTS assay to identify small molecule antagonists of the thyroid receptor (TR) signaling pathway - cell viability counter screen (AID 743064). Further: on the % scale 0 is the no-effect control and ±100 the full control effect; nearly all actives have a fitted effect of over 50% in size. In a few lines:
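GH3.TRE-Luc rat pituitary cells carrying a TRE-luciferase reporter were treated with compound plus 1 nM T3 (final) for 23.5 h at 37 °C. Viability was then read in the same wells by CellTiter-Fluor fluorescence after a further 30 min.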

Experiment [11] is described as follows: qHTS assay to identify small molecule antagonists of the estrogen receptor alpha (ER-alpha) signaling pathway - cell viability counter screen (AID 743074; calls by dose curve;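 further: HEK293 cells carrying ER-alpha-UAS-bla reporter stimulated with 17beta-estradiol; on the % scale 0 is the no-effect control and ±100 the full control effect; nearly all actives have a fitted effect of over 45% in size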).
Experiment [12] deals with Estrogen receptor (Homo sapiens) (UniProt P03372). In words: qHTS assay to identify small molecule antagonists of the estrogen receptor alpha (ER-alpha) signaling pathway (AID 743069; active means well fitted curve in the direction sought with a large enough effect in the signal ratio in the repeat runs, not every such curve was filed as active; inconclusive means weak or mixed curves, or effect the other way; inactive means no such curve, though single readings can be large or run the other way; the % refers to the signal ratio; further: on the % scale 0 is the no-effect control and ±100 the full control effect). In a few lines:
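A 17beta-estradiol challenge was applied right after compound transfer to ER-alpha-UAS-bla HEK293 cells previously kept in charcoal-stripped serum. Plates stood 18 hr at 37C and 5% CO2; fluorescence was read following 2 hr FRET substrate loading at room temperature.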

Experiment [13] shares this target. Put plainly: qHTS assay to identify small molecule agonists of the estrogen receptor alpha (ER-alpha) signaling pathway (AID 743075; calls by dose curve;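 further: HEK293 GripTite cells with ER-alpha and UAS-driven beta-lactamase reporter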; further: potency means the concentration at half of the fitted maximal effect; on activation: on the % scale 0 is the no-effect control and ±100 the full control effect).
For experiment [14] the target is unchanged. In words: qHTS assay to identify small molecule agonists of the estrogen receptor alpha (ER-alpha) signaling pathway using the BG1 cell line (AID 743079). Further: nearly all actives have a fitted effect of over 20% in size. Further: potency means the concentration at half of the fitted maximal effect. On activation: on the % scale 0 is the no-effect control and ±100 the full control effect. Particulars: BG1Luc4E2 cells, ERE-luciferase agonist, 22 h.
The nature of experiment [15]: qHTS assay to identify small molecule antagonists of the estrogen receptor alpha (ER-alpha) signaling pathway using the BG1 cell line (AID 743080; calls by dose curve;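 further: BG1 cells stimulated with 17beta-estradiol alongside compound; on the % scale 0 is the no-effect control and ±100 the full control effect; nearly all actives have a fitted effect of over 25% in size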). The gist of the method: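 BG1Luc4E2, endogenous ER-alpha, 4xERE-luc; 5 d charcoal-stripped FBS, phenol red free; 24 h plating; cpd + 17beta-estradiol 21.5 h, 37 C/5% CO2; CellTiter-Fluor viability 30 min, then ONE-Glo luciferase 30 min RT.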

Experiment [16] concerns the target Androgen receptor (Homo sapiens) (UniProt P10275). Put plainly: qHTS assay to identify small molecule antagonists of the androgen receptor (AR) signaling pathway using the MDA cell line (AID 743042). In a few lines: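 MDA-kb2 cells (human breast carcinoma, stably carrying an MMTV-luciferase reporter responsive to AR and GR) were plated at 3,000 cells/well and preincubated 5 hr at 37C, then given compound plus R1881 agonist for 16 h. ONE-Glo luminescence was read.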

Experiment [17] can be described thus: qHTS assay for identifying genotoxic compounds that show differential cytotoxicity against isogenic chicken DT40 cell lines with known DNA damage response pathways - Rev3 mutant cell line (AID 743014).

Sequence of Estrogen receptor (Homo sapiens) (P03372 whole entry, looked up): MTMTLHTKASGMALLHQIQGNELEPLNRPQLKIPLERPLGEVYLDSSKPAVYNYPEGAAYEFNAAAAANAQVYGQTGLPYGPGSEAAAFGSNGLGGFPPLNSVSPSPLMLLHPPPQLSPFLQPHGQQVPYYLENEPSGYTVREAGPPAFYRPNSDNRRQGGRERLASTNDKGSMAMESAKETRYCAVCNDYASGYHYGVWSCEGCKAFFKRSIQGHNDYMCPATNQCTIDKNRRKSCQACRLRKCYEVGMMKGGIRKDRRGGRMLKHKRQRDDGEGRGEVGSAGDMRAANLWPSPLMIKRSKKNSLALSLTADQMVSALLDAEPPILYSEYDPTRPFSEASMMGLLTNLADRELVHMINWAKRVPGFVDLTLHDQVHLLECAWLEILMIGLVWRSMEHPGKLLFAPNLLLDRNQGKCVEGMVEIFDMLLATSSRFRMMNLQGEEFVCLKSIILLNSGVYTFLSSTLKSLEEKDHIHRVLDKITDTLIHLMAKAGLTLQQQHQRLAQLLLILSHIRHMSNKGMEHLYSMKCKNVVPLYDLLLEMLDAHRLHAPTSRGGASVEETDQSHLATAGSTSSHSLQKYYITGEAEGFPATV
Sequence of Aromatase (Homo sapiens) (P11511 whole entry, looked up): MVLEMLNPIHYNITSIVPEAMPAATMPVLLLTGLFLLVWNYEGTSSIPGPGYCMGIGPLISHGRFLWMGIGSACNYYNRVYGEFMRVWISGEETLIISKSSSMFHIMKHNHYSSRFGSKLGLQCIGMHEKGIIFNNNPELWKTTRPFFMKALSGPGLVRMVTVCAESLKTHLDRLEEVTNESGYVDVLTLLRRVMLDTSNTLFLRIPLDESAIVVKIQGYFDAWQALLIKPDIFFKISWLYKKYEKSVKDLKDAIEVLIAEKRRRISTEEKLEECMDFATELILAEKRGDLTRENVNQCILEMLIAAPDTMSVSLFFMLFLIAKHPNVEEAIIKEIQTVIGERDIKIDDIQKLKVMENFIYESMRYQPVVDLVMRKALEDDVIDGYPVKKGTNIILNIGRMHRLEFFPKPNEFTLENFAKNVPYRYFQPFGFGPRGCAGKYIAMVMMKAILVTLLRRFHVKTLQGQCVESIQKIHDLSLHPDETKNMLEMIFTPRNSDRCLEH
Sequence of Androgen receptor (Homo sapiens) (P10275 whole entry, looked up): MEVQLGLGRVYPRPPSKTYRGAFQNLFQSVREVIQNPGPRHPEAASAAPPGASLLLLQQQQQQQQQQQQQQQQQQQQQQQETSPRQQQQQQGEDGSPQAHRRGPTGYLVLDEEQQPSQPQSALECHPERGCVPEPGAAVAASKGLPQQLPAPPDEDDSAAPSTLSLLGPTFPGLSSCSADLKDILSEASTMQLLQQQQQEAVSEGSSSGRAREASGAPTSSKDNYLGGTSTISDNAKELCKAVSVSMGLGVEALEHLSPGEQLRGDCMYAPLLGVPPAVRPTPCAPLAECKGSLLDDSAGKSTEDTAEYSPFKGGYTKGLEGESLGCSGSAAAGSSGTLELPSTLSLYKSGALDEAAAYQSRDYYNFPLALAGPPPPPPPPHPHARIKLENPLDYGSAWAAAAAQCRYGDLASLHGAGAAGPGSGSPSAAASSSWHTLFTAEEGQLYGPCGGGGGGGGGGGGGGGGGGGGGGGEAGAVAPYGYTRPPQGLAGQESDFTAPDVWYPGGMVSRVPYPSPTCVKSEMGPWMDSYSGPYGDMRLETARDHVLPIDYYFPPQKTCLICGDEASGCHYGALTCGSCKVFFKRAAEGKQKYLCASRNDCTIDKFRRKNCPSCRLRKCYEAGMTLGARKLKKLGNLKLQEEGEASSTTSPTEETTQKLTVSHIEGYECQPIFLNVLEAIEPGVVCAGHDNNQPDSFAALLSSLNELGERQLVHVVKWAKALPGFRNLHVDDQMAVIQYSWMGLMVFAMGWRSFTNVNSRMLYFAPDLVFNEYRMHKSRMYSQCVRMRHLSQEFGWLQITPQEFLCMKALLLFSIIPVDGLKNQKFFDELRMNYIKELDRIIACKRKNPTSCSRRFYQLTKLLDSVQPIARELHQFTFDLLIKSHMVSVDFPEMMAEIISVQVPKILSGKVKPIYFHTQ

With `COC1=CC(=O)O[C@@H](/C=C/c2ccccc2)C1`, the Potency result in [1], in [2], in experiment [3], in experiment [4], in [5] and in [6] was “inactive” each time. Moreover, the Potency entry (in experiment [7]; in [8]; with Aromatase (Homo sapiens); in experiment [9]) was “inactive” in each case.
For the molecule `CC(C)C(C)(N)C#N` (stereo unspecified), the Potency result in experiment [1], in experiment [2], in experiment [3], in experiment [4], in experiment [6] and in experiment [7] was “inactive” in each case. Moreover, the Potency entry (in [8]; with Aromatase (Homo sapiens); in experiment [9]) was “inactive” throughout.
In the case of `CC1=C2[C@H]3OC(=O)[C@@H](C)[C@@H]3CC[C@@]2(C)C=CC1=O`, the Potency result in experiment [1], in experiment [2], in [3], in experiment [4], in experiment [5] and in [10] was “inactive” throughout. Further, the Potency entry (in experiment [6]; in experiment [7]; in experiment [11]; in [8]; with Aromatase (Homo sapiens); in [9]) was “inactive” in each case.
With `CC(C)(C1CCC(O)CC1)C1CCC(O)CC1` (stereo unspecified), the Potency entry in [1], in experiment [2], in [3], in experiment [4], in [5] and in experiment [10] was “inactive” in each case. The Potency result in experiment [6], in experiment [7], in experiment [12], in experiment [11], in [15] and in [8] was “inactive” in each case. Also, the Potency result (in the experiment with Aromatase (Homo sapiens); in experiment [9]) was “inactive” in each case. Also, the Potency is 49 µM [activator] (active) in [13] and 54.5 µM (active) in [14].
For the molecule `[P]#[In]`, the Potency entry in experiment [1], in experiment [2], in experiment [3], in [4], in experiment [5] and in [10] was “inactive” each time. Besides, the Potency entry (in experiment [7]; in experiment [11]; in [8]; with Aromatase (Homo sapiens); in experiment [9]) was “inactive” each time.
For `Cc1ccc2cc(C)ccc2c1`, the Potency entry in experiment [1], in [2], in experiment [3], in experiment [4], in [5] and in experiment [6] was “inactive” in each case. Moreover, the Potency entry (in experiment [7]; in experiment [11]; in experiment [8]; in the experiment with Aromatase (Homo sapiens); in [9]) was “inactive” in each case.
With `CCOc1cc(OP(=S)(OC)OC)nc(CC)n1`, the Potency result in experiment [1], in experiment [2], in experiment [3], in experiment [4], in experiment [5] and in experiment [10] was “inactive” each time. Further, the Potency entry (in experiment [12]; in experiment [11]; in [13]; in experiment [15]; in experiment [8]; with Aromatase (Homo sapiens)) was “inactive” each time. The Potency result in experiment [9] is “inactive”. Further, in experiment [14] (at 70.3 µM (top of the series)), the activation is -2.44%.
Regarding `O=c1[nH]c2ccccc2o1`, the Potency entry in experiment [1], in experiment [2], in experiment [3], in experiment [4], in experiment [5] and in experiment [10] was “inactive” each time. Also, the Potency entry (in experiment [6]; in experiment [7]; in experiment [11]; in experiment [8]; in the experiment with Aromatase (Homo sapiens); in experiment [9]) was “inactive” each time.
As for `Nc1c(Cl)c(F)nc(OCC(=O)O)c1Cl`, the Potency entry in [1], in [2], in experiment [3], in [4], in experiment [5] and in experiment [16] was “inactive” each time. Besides, the Potency entry in experiment [10], in [6], in [7], in experiment [12], in [11] and in [13] was “inactive” in each case. The Potency result (in experiment [15]; in experiment [8]; with Aromatase (Homo sapiens); in experiment [9]) was “inactive” in each case. The activation in experiment [14] (at 70.3 µM (top of the series)) was -0.92%.
For the molecule `CCCCCCC1CCOC1=O` (stereo unspecified), the Potency result in experiment [1], in experiment [2], in experiment [3], in experiment [4], in experiment [5] and in [10] was “inactive” throughout. In addition, the Potency entry (in experiment [6]; in experiment [7]; in experiment [11]; in experiment [8]; in the experiment with Aromatase (Homo sapiens); in experiment [9]) was “inactive” each time.
Regarding `CCc1cc(OC)c(C[C@H](C)N)cc1OC`, the Potency entry (in experiment [1]; in experiment [4]; in experiment [7]; in experiment [11]; with Aromatase (Homo sapiens); in experiment [9]) was “inactive” each time. Further, the figures for the Potency in experiment [2], in [17] and in experiment [6] were 63.7 µM (active), 71.5 µM (active) and 31.9 µM (active), respectively.
For the molecule `C=C1C[C@@H]2[C@H](CC[C@]3(C)C(=O)CC[C@@H]23)[C@@]2(C)C=CC(=O)C=C12`, the Potency result in [1] and in experiment [5] was “inactive” each time. In addition, the values for the Potency in [2] and in experiment [3] were 7.5 µM (active) and 13.3 µM (active), respectively.
Consider `CCCCCCCC(=O)Cl`, for which the Potency entry in experiment [1], in experiment [2], in [3], in [4], in experiment [5] and in experiment [10] was “inactive” in each case. Moreover, the Potency entry in [7], in experiment [12], in experiment [11], in [13], in [15] and in experiment [8] was “inactive” in each case. The Potency entry (with Aromatase (Homo sapiens); in [9]) was “inactive” each time. For the same molecule, in [14] (at 95 µM (top of the series)), the activation is -1.47%.
For the molecule `C[C@]12C=CC(=O)C=C1CC[C@@H]1[C@@H]2CC[C@@]2(C)[C@H]1CC[C@]2(C)O`, the Potency in experiment [2] is 23.7 µM (active); in experiment [17], 11.9 µM (active); in [3], 29.8 µM (active); in experiment [13] it was 0.425 µM [inconclusive] (active); in experiment [14] it was 0.15 µM (active). Besides, the Potency entry in experiment [4], in experiment [5], in experiment [10], in experiment [7], in experiment [11] and in [15] was “inactive” each time. Moreover, the Potency entry (in experiment [8]; with Aromatase (Homo sapiens); in experiment [9]) was “inactive” in each case.
